The structures appear in SMILES notation. Results filed as inconclusive are left out. A call without a number means that no potency is given here. Values without a mark were called inactive. Active and inactive are the calls of the source. The call rests on the fitted dose curve; in most records, active means well fitted cell-killing curve with a large enough effect in the repeat runs; inconclusive means weak or mixed curves, or effect the other way; inactive means flat fitted curve, though single readings scatter.
Potency means the concentration at half of the fitted maximal effect.

The nature of the assay: Nuclear factor erythroid 2-related factor 2/antioxidant responsive element (Nrf2/ARE) small molecule agonists: qHTS cell viability counter screen in human keratinocytes (AID 1919968). Further: nearly all actives have a fitted effect of over 55% in size. The settings on record: KeratinoSens HaCaT ARE cells viability, CellTiter-Fluor, 24 h; series mostly up to 92.4 µM. In outline: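 KeratinoSens HaCaT cells, 1,500/well, preincubated 5 h, then exposed to compounds in DMSO for 23 h at 37 C/5% CO2. Viability read as CellTiter-Fluor fluorescence after 1 h, in the same wells as the ARE-luciferase read.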
`C=COC(C)=O`: the Potency result was “inactive”.
As to `CCCCCl`, the Potency entry is “inactive”.
Consider `OC(c1ccc(F)cc1)(c1cncnc1)c1ccccc1Cl` (centres undefined), for which the Potency entry is “inactive”.
As for `CCOC(=O)OC1=C(c2cc(C)ccc2C)C(=O)NC12CCC(OC)CC2` (centres undefined), the Potency result is “inactive”.
The same measure, in the same setting: the entry for `NNCCO` is “inactive”; for `C[N+]1(C)[C@@H]2CC[C@H]1CC(OC(=O)C(CO)c1ccccc1)C2` (some centres undefined) it is “inactive”.
For the compound `O=CC(Br)(Br)Br`, the Potency was 8.61 µM (active).
`Nc1c(Br)cc(Br)c2c1C(=O)c1ccccc1C2=O`: the activity change, negative = cytotoxicity is -10.3% [at 19 µM].
Turning to `O=S(=O)(Cl)c1ccccc1`, the Potency result was “inactive”.
For `Cc1nnc2n1-c1sc(CCC(=O)N3CCOCC3)cc1C(c1ccccc1Cl)=NC2`, the Potency result is “inactive”.
Take `O=Cc1ccc2c(c1)OCO2`: the Potency result is “inactive”.
In the case of `CCN(CC)C(=S)[S-].CCN(CC)C(=S)[S-].[Zn+2]`, the Potency is 0.481 µM (active).
Turning to `CC(Oc1cccc(Cl)c1)C(=O)O` (centres undefined), the Potency entry was “inactive”.
For `N#CC(CCc1ccc(Cl)cc1)(Cn1cncn1)c1ccccc1` (centres undefined), the Potency entry was “inactive”.
On the same count and under the same terms, as for `CCCSP(=S)(OCC)Oc1ccc(Cl)cc1Cl` (centres undefined), the entry is “inactive”.
On to `CCC(CC)(CNC(=O)CCCO)c1cccc(OC)c1`, for which the Potency entry is “inactive”.
Regarding `CC(C)(C)c1cc([N+](=O)[O-])cc([N+](=O)[O-])c1O`, the Potency is 13.6 µM (active).
On the same count and under the same terms, the entry for `Cc1cnc2c(C(=O)O)c(Cl)ccc2c1` is “inactive”; for `CC[C@H](C)[C@H]1O[C@]2(C=C[C@@H]1C)C[C@@H]1C[C@@H](C/C=C(\C)[C@@H](O[C@H]3C[C@H](OC)[C@@H](O[C@H]4C[C@H](OC)[C@@H](O)[C@H](C)O4)[C@H](C)O3)[C@@H](C)/C=C/C=C3\CO[C@@H]4[C@H](O)C(C)=C[C@@H](C(=O)O1)[C@]34O)O2` it is 16.1 µM (active).

Source of the values: PubChem BioAssay (Tox21).
